From PubChem BioAssay
The list is not random: actives were taken first. Their share in the collection is about 10%.
Lamin A splicing = changes lamin A minigene splicing in HeLa cells; Potency, µM (series often up to 46.1 µM), for the others: at the top dose ratio change, negative = inhibition, most hits filed as inhibitors; HeLa LMNA splicing GFP/RFP minigene ratio, 48 h; 0.01% of 200,000 active; active = well fitted inhibition curve with a large enough effect in the signal ratio, with a control signal flat, not every such curve was filed as active; inconclusive = small, poorly fitted or top-dose-only effect, or effect the other way, or a change in a side signal; the % refers to the signal ratio; note: potency is the fitted concentration of half-maximal effect
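S3 HeLa stable clones carrying a lamin A-EGFP splicing minigene plus DsRed2 were seeded at 600 cells/well in Opti-MEM with 2% FBS, pin-dosed and incubated 48 h at 37°C. Acumen cytometry (488 nm) gave the GFP/RFP total-intensity ratio.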
KinaseGlo FLuc = counter-screen: inhibitors of Kinase-Glo firefly luciferase. AID 1379. Potency, µM (series often up to 38.3 µM), without a hit: at the highest dose activity change, negative = inhibition, most hits filed as inhibitors. 0.28% of 200,000 active. Kinase-Glo luciferase, ATP luminescence, 8 min. Q27757; active = well fitted inhibition curve with a large enough effect; inconclusive = small, poorly fitted or top-dose-only effect; note: potency is the fitted concentration of half-maximal effect; nearly all actives have a fitted effect of over 60% in size
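Inhibition of Kinase-Glo luciferase light generation was assessed at 10 uM ATP in pH 7.2 imidazole buffer, with luminescence measured after eight minutes at ambient temperature.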
ALDH1A1 block = inhibitors of human aldehyde dehydrogenase 1A1. P00352. Purified ALDH1A1, NADH fluorescence, propionaldehyde substrate. Potency, µM (titrated, usually from 75.3 µM), without a hit: at the highest dose activity, negative = inhibition, usual class: inhibitors. 7.3% of 220,000 active;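 note: potency is the fitted concentration of half-maximal effect; plate controls were no enzyme wells and a reference inhibitor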
HPGD inh = HPGD (human) dehydrogenase inhibition; P15428; purified HPGD, NADH fluorescence kinetic, PGE2 substrate; Potency, µM, inactives show at the top dose activity change, negative = inhibition, hits mostly inhibitors; 4.3% of 150,000 active; AID 894; note: potency is the fitted concentration of half-maximal effect
Target sequence (P15428 whole entry, looked up): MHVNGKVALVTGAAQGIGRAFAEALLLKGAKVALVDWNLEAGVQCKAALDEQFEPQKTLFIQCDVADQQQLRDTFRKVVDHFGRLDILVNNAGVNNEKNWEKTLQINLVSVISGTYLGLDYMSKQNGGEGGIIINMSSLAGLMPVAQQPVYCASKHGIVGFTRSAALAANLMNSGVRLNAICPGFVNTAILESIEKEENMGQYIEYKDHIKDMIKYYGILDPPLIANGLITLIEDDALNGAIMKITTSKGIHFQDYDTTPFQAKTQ
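NADH formation kinetics: reaction with 30 uM PGE2 and 1 mM NAD+ (final), 20 nM enzyme, Tris-HCl pH 8 with Tween 20, after 15 min compound preincubation at room temperature. Fluorescence change, last versus first of five reads.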
PNC assembly inh = perinucleolar compartment assembly inhibition; PC3M PTB-GFP, PNC prevalence imaging, 16 h; hits give low values; activity change (PNC), negative = inhibition, % at 10 µM; 3.1% of 140,000 active; AID 2417;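 active = readout at or below -70, meaning at least 70% loss of cells showing the perinucleolar compartment, a nuclear body marking cancer cells; inconclusive = readout between -30 and a set limit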;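 note: plate controls were DMSO wells for no effect and camptothecin positive control wells for full effect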
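Read-out is percentage of cells bearing a perinucleolar compartment, from automated 20x imaging of fixed, Hoechst-stained PC3M PTB-GFP cells. Cells were seeded 4 h, then exposed 16 h to compound (23 nl of library stock) in duplicate plates.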
Numbers without * were called inactive; ? = inconclusive; · = no result shown; [ ] = remark or other dose. Unless noted, calls come from the whole dose curve; as a rule, active = well fitted inhibition curve with a large enough effect (not every such curve was filed as active); inconclusive = small, poorly fitted or top-dose-only effect, or another doubt; inactive = no such curve, though single readings can be large or run the other way. Unless noted, % is set by controls: 0 for no effect and ±100 for the full control effect.

SMILES	Lamin A splicing	KinaseGlo FLuc	ALDH1A1 block	HPGD inh	PNC assembly inh
C#CCNC(=O)C1=C[C@H](c2ccc3c(c2)OCO3)C[C@H](OCc2ccc(CO)cc2)O1	·	·	28µM*	·	·
C[C@@H]1C[C@](C)(C(=O)c2ccco2)C=C1c1ccco1	·	-1%	14µM*	-8%	·
O=C(COc1ccccc1[N+](=O)[O-])Nc1ccc2c(c1)OCO2	19%[46 µM]	-2%	-15%	·	·
Cc1cc(C)c2cc(C#N)c(NCCCNC(=O)CCC(=O)O)nc2c1	7%	1%	?	?	-87*
COc1ccccc1NC(=O)CSc1nc(-c2ccc(C(C)(C)C)cc2)c(C#N)c(=O)[nH]1	-5%[46 µM]	·	·	·	·
Cc1nnc(N(C)C(=O)Cc2ccc3c(c2)OCO3)s1	-10%	-1%	-5%	-17%	-100*
COC(=O)C1=C(C(=O)OC)[C@@H]2Nc3ccccc3[C@@]23C[C@@H](C(=O)OC)N(S(=O)(=O)c2ccc(OC)cc2)C3=N1	19%[9.22 µM]	-6%[7.66 µM]	-5%[13.5 µM]	-5%	·
Cc1cccn2c(=O)c(/C=C(\C#N)C(=O)NCc3ccco3)c(N3CCCCC3)nc12	-8%	2%	14µM*	32µM*	-23
COc1ccc(OC)c2sc(N3CCCCC3)nc12	13%	-3%	?	16µM*	-18
CN(C)CCNC(=O)c1sc2cccc(F)c2c1Cl	?	0%	14µM*	·	·
Cc1ccccc1-c1cncnc1N(C)Cc1ccco1	?	0%	-14%	-9%	·
O=C(NC(=S)NCC1CCCO1)c1ccccc1Br (stereo not drawn)	-3%	-3%	-2%	-5%	26
O=C1OC(/C=C/c2ccccc2)=NC/1=C/C=C/c1ccccc1	1%	-2%	?	-17%	?
NNc1ncnc2c1cnn2-c1ccccc1	?	-4%	18µM*	-20%	?
CCOC(=O)c1cn(CC)c2ccc(S(=O)(=O)N3CCC(C)CC3)cc2c1=O	2%	1%	-12%	16µM*	?
NNC(=O)c1cc2cc3ccccc3nc2s1	·	-2%	20µM*	·	·
COc1ccc(-c2ccc(/C=N/N3C(=O)C4C5C=CC(C6CC56)C4C3=O)o2)c([N+](=O)[O-])c1 (stereo not drawn)	-20%	-4%	10µM*	25µM*	74
CCCCCC/C(C)=C1/SC(=S)NC1=O	7%	-4%	?	13µM*	74
O=C1c2cccnc2C(O)N1Cc1ccco1 (stereo not drawn)	-5%	3%	20µM*	5%	?
O=C(CCCCCN1C(=O)c2ccccc2C1=O)NCc1ccco1	2%	-1%	-5%	11µM*	4
COC(=O)[C@H]1C[C@@H]1[C@H](NC(=O)c1ccccc1)c1ccccc1	6%	2%	8.9µM*	-10%	36
O=C(O)c1ccccc1C(=O)Nc1cccc([N+](=O)[O-])c1	·	·	-8%	·	·
Cc1ccccc1/C=N/NC(=O)c1sccc1C	5%	13µM*	3%	-26%	0
COC(=O)[C@H](Cc1ccccc1)NC(=O)O[C@@H]1Cc2cc(OC)ccc2O[C@H]1c1cccc(OC)c1	·	-4%	-3%	-10%	·
Cc1cc2occ(CC(=O)Nc3nnc(C4CC4)s3)c2cc1C	-4%	-5%	1%	-6%	-13
SMILES	Lamin A splicing	KinaseGlo FLuc	ALDH1A1 block	HPGD inh	PNC assembly inh
CC(C)Cn1c(N)c(C(=O)COC(=O)c2c(F)cccc2F)c(=O)n(C)c1=O	?	5%	11µM*	·	·
O=c1c2c([N+](=O)[O-])cc([N+](=O)[O-])cc2sn1-c1ccc(Br)cc1	-15%	5%	1.4µM*	2.2µM*	-7
CC(=O)c1ccc(NC(=O)CN2C(=O)CCc3ccccc32)cc1	3%[46 µM]	·	·	·	·
O=c1c2ccccc2n2c(-c3cccc(Cl)c3)nnc2n1Cc1ccccc1	-16%	0%	-9%	-20%	15
Cc1ccc(/C=C2\C(=O)ON=C2c2ccccc2)o1	?	0%	?	·	·
O=S(=O)(c1ccc2c(c1)oc1ccccc12)N1CCOCC1	3%	0%	-5%	-8%	-81*
N/C(=N\OC(=O)c1ccc2c(c1)OCO2)c1cccc(Br)c1	·	13µM*	9%	·	·
Cc1cccc(C(=O)Nc2cccc(OCc3cc(=O)n4ccccc4n3)c2)c1	-6%[46 µM]	·	·	·	·
